# PostGolgi yeast – growth inhibition of a yeast mutant, post-Golgi transport screen | post-Golgi transport phenotypic cell assay | inhibition, % at 10 µM | 98,000 compounds, 0.9% hits | AID 739;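 further: yeast cells grown in 1536-well plates; yeast grown about 18 h at 30C before absorbance read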
# CYP2C9 act – activators of human CYP2C9; recombinant CYP2C9, luciferin-H conversion, luminescence; stronger effect = higher value; factor 1 = untreated enzyme, 0 = blocked; P11712; AID 1024; activation factor at 5 µM; 96,000 compounds, 1.4% hits;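 active means activation factor of 2 or more for CYP2C9 at a 5 µM dose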;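 further: 0 = sulfaphenazole-blocked wells and 1 = vehicle-only wells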
# CYP2C9 inhib – blocks human cytochrome P450 2C9. P11712. CYP2C9 Supersomes, luciferin-H conversion, luminescence. inhibition, % at 5 µM. 96,000 compounds, 20% hits;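 active means blocking of liver enzyme CYP2C9 beyond about 50% at 5 µM, limit read from the data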
# CYP2C19 act – cytochrome P450 2C19 (human) activation; P33261; 96,000 tested, under 10 active; recombinant CYP2C19, luciferin-H EGE luminescence; stronger effect = higher value; 0 = fully inhibited enzyme, 1 = untreated enzyme; activation factor at 5 µM;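 active means activation factor of at least 2 at 5 µM in the primary screen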;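 further: 0 = wells with 2.5 mM tranylcypromine and 1 = vehicle-only wells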
# Target sequence (P33261 whole entry, looked up): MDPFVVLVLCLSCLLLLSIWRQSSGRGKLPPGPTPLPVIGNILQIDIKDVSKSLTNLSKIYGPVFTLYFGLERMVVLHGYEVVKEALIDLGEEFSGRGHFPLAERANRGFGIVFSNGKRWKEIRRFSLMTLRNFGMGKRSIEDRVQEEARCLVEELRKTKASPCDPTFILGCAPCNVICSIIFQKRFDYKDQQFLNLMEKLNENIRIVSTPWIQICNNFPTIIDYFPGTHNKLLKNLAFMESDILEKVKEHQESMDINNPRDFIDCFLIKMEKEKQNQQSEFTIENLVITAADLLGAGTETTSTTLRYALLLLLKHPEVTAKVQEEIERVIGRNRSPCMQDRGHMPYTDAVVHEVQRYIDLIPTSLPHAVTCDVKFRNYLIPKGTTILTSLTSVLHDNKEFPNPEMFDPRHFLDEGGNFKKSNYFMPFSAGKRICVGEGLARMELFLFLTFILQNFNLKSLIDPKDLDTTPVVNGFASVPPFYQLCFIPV
# CYP2C19 inhib – blocks human cytochrome P450 2C19; CYP2C19 Supersomes, luciferin-H EGE luminescence, 30 min; AID 778; inhibition, % at 5 µM; P33261; 96,000 compounds, 21% hits;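 active means CYP2C19 inhibition above a set limit at 5 µM in the primary screen, cut at about 50% in these data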;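 further: plate controls were negative control wells for no effect and 2.5 mM tranylcypromine positive control for full effect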
# PostGolgi ctrl – growth of the yeast control strain, post-Golgi counter-screen | efflux-deficient yeast background strain, growth absorbance A615, 16 h | inhibition, % at 10 µM | 98,000 compounds, 5% hits
# Numbers without * were called inactive; / = not tested or not shown. Compounds with a hit are over-represented: about 32% of the library has one in this group of screens. Unless noted, no stated cut-off is given here; in the data, active means inhibition above about 30%; inactive means the rest.
SMILES,PostGolgi yeast,CYP2C9 act,CYP2C9 inhib,CYP2C19 act,CYP2C19 inhib,PostGolgi ctrl
Cc1c(/C=N/N=C2\CCC3C4CCc5cc(O)ccc5C4CCC23C)cnn1C (centres undefined),-3,0.8,23,0.9,14,0
COc1cc(CNn2cnnc2)ccc1OCC(=O)NC(C)(C)C,4,1.1,-6,1.1,-11,14
O=S(=O)(NCC1CCCO1)c1ccc2oc3ccc(S(=O)(=O)NCC4CCCO4)cc3c2c1 (centres undefined),16,0.5,52*,1,2,2
O=C(Cc1cccs1)NCc1ccccc1F,21,0.9,10,0.3,71*,-10
CCOc1ccc(N(CC(=O)NC2CCCC2)C(=O)CCCC(=O)Nc2ccccn2)cc1,-12,0.9,14,0.8,20,4
CCCCCc1c(C)nc(NCc2ccccc2)[nH]c1=O,11,0.5,45,0.7,29,39*
COc1ccc(CCNC2=C(Cl)C(=O)N(CCc3ccccc3)C2=O)cc1OC,-6,0.4,58*,0.4,60*,5
CC(C)NC(=O)c1cc(C(=O)c2cc(Cl)ccc2O)coc1=N,-7,0.7,34,0.3,69*,2
C/C(Cl)=C/CSc1nnc2n(N)c(=O)c3ccccc3n12,6,1.1,-6,1.2,-15,1
CC(=O)C(C)Oc1ccc2c3c(c(=O)oc2c1C)CCCC3 (centres undefined),17,0.5,46,0.4,58*,6
Cc1nc2ccccc2nc1OCC(=O)Nc1cc(C(F)(F)F)ccc1N1CCOCC1,18,0.7,34,0.9,7,2
CCOC(=O)C1=C(CSc2nc3ccccc3s2)NC(=O)NC1c1cccc([N+](=O)[O-])c1 (centres undefined),16,0.8,22,0.7,34,10
Cc1cc(C(=O)OCC(=O)NCCC(C)C)c2ccccc2n1,-5,2.4*,-137,0.8,21,5
CC(C)Oc1ccc(-c2cc(C(=O)NCCN3CCOCC3)c3ccccc3n2)cc1,6,0.5,46,0.9,14,0
CC(=O)N(CCCCN1C(=O)c2ccccc2C1=O)c1ccc(C)cc1,4,0.8,16,0.8,23,17
COc1ccc(S(=O)(=O)N(CC(=O)N2CCOCC2)Cc2ccccc2)cc1C,5,0.7,27,0.3,72*,8
Cc1cc(C)n(Cc2ccc(Cl)cc2Cl)c(=O)c1S(=O)(=O)c1ccccc1,-4,0.1,92*,0.6,44,27
CCOC(=O)c1c(C)nc2c(c1-c1cc(OC)ccc1OC)C(=O)c1ccccc1-2,-11,1.1,-8,0.8,22,4
Cc1[nH]c(-c2ccc3c(c2)OCO3)nc1C(=O)O,-2,1,4,0.9,6,31*
O=C(CSc1nnnn1C1CCCC1)Nc1ccc2c(c1)OCO2,2,0.5,55*,0.6,39,18
CCCC1C2C(=O)N(c3ccccc3OCC)C(=O)C2ON1c1ccccc1 (centres undefined),10,0.5,47,0.7,26,-1
Cc1cccc2[nH]c(-c3ccc(NC(=O)c4ccco4)cc3)nc12,-2,0.9,6,0.7,33,13
O=S(=O)(NCc1csc(-c2ccccc2)n1)c1ccc(Cl)s1,3,/,/,/,/,33*
COc1cc(C)nc(N(Cc2ccccc2)S(=O)(=O)c2ccccc2)n1,-1,0.3,74*,0.2,83*,33*
COC(=O)c1cc(NC(=O)Cn2c(=O)cnc3ccccc32)cc(C(=O)OC)c1,-7,0.1,89*,0.8,19,8
SMILES,PostGolgi yeast,CYP2C9 act,CYP2C9 inhib,CYP2C19 act,CYP2C19 inhib,PostGolgi ctrl
COc1cc(C2CC(=O)N3CN(c4ccccc4C)CSC3=C2C#N)cc(OC)c1OC (centres undefined),10,0.4,64*,0.6,37,2
C=CCn1c(SC(C)C(=O)NCCC2=CCCCC2)nc2ccccc2c1=O (centres undefined),-7,0.4,56*,0.5,47,32*
CC(C)(C)OC(=O)NCCc1nnc(SCC(=O)c2ccc(Cl)cc2)o1,1,0.3,70*,0.2,77*,12
CC(C)(NO)/C(=N/O)c1cccs1,1,1,-4,1,2,5
CCCn1c2c(c(O)c(C(=O)NC)c1=O)CCCC2,-7,/,/,/,/,7
COC(=O)c1ccc(NC(=O)C(=O)N2CCCC2)cc1,5,0.8,21,0.8,15,-6
O=C(c1ccco1)N1CCN(c2ccc(Cl)cc2)CC1,-3,0.5,47,0.7,32,7
CCCSc1ncc(Cl)c(C(=O)Nc2ccc(S(=O)(=O)N3CC(C)OC(C)C3)cc2)n1 (centres undefined),39*,0.1,86*,0.5,54*,21
COc1ccccc1N1CCN(CC(O)COc2ccc3c(c2)CCC3)CC1 (centres undefined),1,1.3,-34,1,4,7
Cc1ccccc1C(=O)NC(=S)Nc1sc2c(c1C#N)CCCC2,3,0.3,74*,0.6,45,27
COc1ccc(C(=O)N[C@H](C(=O)NCC2CCCCC2)C(C)C)cc1,2,0.7,26,0.7,26,8
CCCC(=O)C1C(=O)CC(CC(C)SCC)CC1=O (centres undefined),-11,0.7,28,0.8,16,6
COc1ccc(-n2nnnc2SCC(=O)NCc2ccco2)cc1OC,-6,2.2*,-124,0.8,19,15
COc1cc(NC(=O)Cn2nc(Cc3cccnc3)c3ccccc3c2=O)cc(OC)c1OC,-3,0.4,62*,0.5,54*,0
CN1CCN(CP(=O)(N2CCOCC2)N2CCOCC2)CC1,13,0.9,11,1,-5,19
CCOCCCNC(=O)CC1Oc2ccc(C)cc2NC1=O (centres undefined),1,1.3,-28,0.9,13,7
Clc1ccc(OCc2nnc(SCCN3CCCCC3)n2Cc2ccco2)cc1,-1,1,3,1.1,-9,-5
COCCNC(=O)C1CC(=O)N(C2CCCC2)C1 (centres undefined),5,1,0,1.2,-16,6
CCOC(=O)/C(=C\Nc1ccc(OC(F)(F)F)cc1)Sc1ncc(C(F)(F)F)cc1Cl,26,0.5,48,0.6,40,6
CCC(=O)Nc1cccc(-c2nnc(SCC(=O)NCc3ccco3)n2C)c1,-2,1.2,-18,1.1,-14,8
CCc1ccc(-c2nn(-c3ccccc3)cc2C2SCC(=O)N2Cc2ccco2)cc1 (centres undefined),6,0.3,67*,0.6,44,19

# Bioassay records (PubChem BioAssay)
